# An excerpt weighted towards active compounds, which were near 1.5% of everything screened.
# EBV gp42 block – inhibitors of Epstein-Barr virus glycoprotein 42. AID 1085. Q1HVG2. 0.42% of 220,000 active. inhibition, % (tested at 21.74 µM). Fluorescence polarization binding assay, mP read-out; in the data active means inhibition above about 50%
# Target sequence (Q1HVG2 whole entry, looked up): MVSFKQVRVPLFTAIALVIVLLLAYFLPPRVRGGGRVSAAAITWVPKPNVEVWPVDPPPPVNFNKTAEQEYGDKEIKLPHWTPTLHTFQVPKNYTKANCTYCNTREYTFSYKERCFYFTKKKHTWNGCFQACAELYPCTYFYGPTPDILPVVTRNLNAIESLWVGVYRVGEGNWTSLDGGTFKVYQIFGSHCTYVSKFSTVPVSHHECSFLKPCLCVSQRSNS
# MEX-5 binding – C. elegans MEX-5 TCR-2 RNA binding activity; MEX-5/FITC-TCR2 RNA binding, fluorescence polarization; active compounds read low; activity score (negative = inhibition of binding), % at 10 µM; 0.38% of 300,000 active; AID 1832;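 active means inhibition past about -25% in most replicates, and total fluorescence under double the plate's negative control median, limit read from the data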;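 further: 0% = DMSO and -100% = 5 µM competing unlabeled TCR2 RNA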
# MCL1 BIM primary – MCL1-BIM-BH3 interaction inhibition (human) | Q07820 | GST-MCL1 / FITC-Bim-BH3 fluorescence polarization | inhibition, % at 10.9 µM | 0.68% of 320,000 active | AID 2057;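 active means inhibition above the mean inhibition of all tested compounds plus 3 SD, set per campaign, cut at about 40% in these data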;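 further: 0% = DMSO wells and 100% = unlabeled Bim-BH3 peptide control; higher means more loss of mP so more displacement of Bim peptide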
# Target sequence (Q07820 whole entry, looked up): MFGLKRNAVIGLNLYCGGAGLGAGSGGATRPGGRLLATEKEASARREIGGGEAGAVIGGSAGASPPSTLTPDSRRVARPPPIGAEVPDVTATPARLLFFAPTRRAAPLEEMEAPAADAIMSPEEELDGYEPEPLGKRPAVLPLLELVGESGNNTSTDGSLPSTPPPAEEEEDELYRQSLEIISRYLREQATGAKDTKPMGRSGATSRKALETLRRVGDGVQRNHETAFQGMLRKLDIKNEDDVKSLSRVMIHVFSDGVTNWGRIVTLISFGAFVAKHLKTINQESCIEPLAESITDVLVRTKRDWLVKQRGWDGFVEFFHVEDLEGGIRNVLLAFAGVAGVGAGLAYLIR
# BCLXL inh – inhibitors of human Bcl-xL; Q07817; GST-Bcl-xL / FITC-Bim BH3 peptide fluorescence polarization; inhibition, % at 10.9 µM; 0.7% of 320,000 active; AID 2129;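 active means inhibition above the mean of all tested compounds plus 3 SD, cutoff set per campaign, cut at about 30% in these data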;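 further: 0% = DMSO wells and 100% = unlabeled Bim-BH3 peptide competitor; inhibitors lower millipolarization by displacing the labeled peptide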
# GLD-1 TGE inh – GLD-1-TGE RNA interaction inhibition (C. elegans); inhibition, % at 5.96 µM; purified GLD-1 + fluorescein TGE RNA, fluorescence polarization; 0.44% of 320,000 active; Q17339; AID 2280;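 active means percent inhibition above a per-plate cutoff, the plate mean of test compounds plus 3 SD, cut at about 30% in these data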;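 further: 0% = DMSO wells with GLD-1 and probe and 100% = wells lacking GLD-1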
# eLon inh – E. coli protease La inhibition | P0A9M0 | purified E. coli Lon protease, fluorescence polarization | inhibition, % at 7.94 µM | 0.42% of 360,000 active | AID 602123; in the data active means inhibition above about 13%, passing the limit was not always enough;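 further: 0% = enzyme with probe and DMSO and 100% = no enzyme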
# GLD-1 TGE cf – confirmation of C. elegans GLD-1 TGE RNA binding inhibitors | shares compounds with GLD-1 TGE inh | GLD-1/FL-TGE RNA fluorescence polarization, biochemical | inhibition, % at 5.96 µM | 10% of 550 active;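 active means average inhibition across triplicates above the hit cutoff set in the primary screen, cut at about 32% in these data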;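 further: 0% = GLD-1 with RNA probe and DMSO and 100% = wells lacking GLD-1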
# eLon confirm – confirmation of E. coli Lon protease inhibitors; AID 602230; shares compounds with eLon inh; 31% of 1,400 active; inhibition, % at 7.94 µM; purified E. coli Lon, fluorescence polarization; in the data active means inhibition above about 16%;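 further: 0% = enzyme with probe and DMSO and 100% = no enzyme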
# Active calls of the source: *; nt = not tested or not shown.
SMILES,EBV gp42 block,MEX-5 binding,MCL1 BIM primary,BCLXL inh,GLD-1 TGE inh,eLon inh,eLon confirm,others
Cc1cc(Oc2ccc(=O)[nH]n2)nc(Cl)n1,-8,0,34,40*,35*,-3,nt,GLD-1 TGE cf=-5
O=C(c1ccccc1C(=O)N1CCN(c2ccccc2)CC1)N1CCN(c2ccccc2)CC1,27,nt,46*,46*,38*,34*,17*,GLD-1 TGE cf=11
CC1CCc2sc(C(=O)Nc3ccc(C(N)=O)cc3)cc2C1 (centres undefined),-10,-3,-1,-8,-4,-6,nt,
O=C(Nc1cc(Cl)ccc1Cl)c1noc2c1CCCC2,-10,2,4,3,3,3,nt,
CC(=O)N1CC=C2C(C#N)=C(N)C(C#N)(C#N)[C@H](c3ccoc3)[C@H]2C1,17,-20,52*,44*,31*,31*,15,GLD-1 TGE cf=18
O=[N+]([O-])c1ccc(N2CCN(Cc3ccccc3)CC2)c2c1no[n+]2[O-],nt,nt,nt,nt,nt,32*,5,
Cc1cccc(C)c1NC(=O)C1c2ccccc2OCC(=O)N1Cc1ccco1 (centres undefined),nt,nt,nt,nt,nt,-2,nt,
Cc1cc(-c2ccc(S(=O)(=O)N3CCCCC3)s2)on1,nt,-1,8,6,3,-1,nt,
CCCn1c(C)cc(C(=O)CN2C(=O)c3cccc(N)c3C2=O)c1C,0,nt,25,28,35*,16,nt,GLD-1 TGE cf=-1
Cn1cccc1C1Nc2ccccc2NC2=C1C(=O)CC(C)(C)C2 (centres undefined),1,1,8,3,9,39*,-10,
CCOC(=O)CCC(=O)NCc1ccc2c(c1)cc(C)n2C,14,-4,44*,38*,31*,39*,-4,GLD-1 TGE cf=11
CCc1cccc(NC(=O)CCCn2nc(CC)n3c(cc4occc43)c2=O)c1,nt,2,31,30,31*,29*,-5,GLD-1 TGE cf=-3
CCOc1cc(C2Nc3ccccc3NC3=C2C(=O)CC(C)(C)C3)ccc1O (centres undefined),nt,3,12,13,13,-19,nt,
O=C1C2CC=C(Cl)CC2C(=O)N1CC1OCCc2ccccc21 (centres undefined),5,-7,7,11,2,17,nt,
Cn1cnnc1SCC(=O)Nc1ccc2ccccc2c1,nt,nt,-6,0,7,14*,1,
O=C(Nc1ccc2c(c1)OCO2)c1csc([C@@H]2O[C@H](CO)[C@H](O)[C@H](O)[C@H]2O)n1,nt,nt,nt,nt,nt,2,nt,
Cc1cccc(Cn2c(Sc3nc(C)cs3)nc3c2c(=O)[nH]c(=O)n3C)c1,-8,-1,14,7,5,1,nt,
Cc1cc(/C=C(\C#N)c2nnc(N3CCOCC3)n2-c2ccccc2)c(C)n1-c1ccccc1,-4,1,26,23,49*,nt,nt,GLD-1 TGE cf=5
COc1ccccc1CCNC(=O)C(=O)NCC1OCCN1S(=O)(=O)c1ccc(Cl)cc1 (centres undefined),nt,0,4,5,6,16*,-5,
Cc1occc1C(=O)NC(C)C1CCCO1 (centres undefined),5,0,17,15,11,15*,-3,
COc1cc(-c2csc(NC3CCCCC3)n2)cc(OC)c1OC,nt,0,2,1,2,-2,nt,
Cc1ccccc1OC(=O)C1C(c2ccccc2)C(C(=O)O)C1c1ccccc1 (centres undefined),-7,2,-7,-2,39*,-2,nt,GLD-1 TGE cf=3
CCC1c2ccc(C)n2CCN1C(=O)Nc1ccccc1C(=O)OC (centres undefined),-7,-5,44*,41*,35*,23*,6,GLD-1 TGE cf=-1
COc1ccccc1NC(=O)CCN1C(=O)C2CC=CCC2C1=O (centres undefined),nt,0,-4,3,-6,-5,nt,
N#Cc1c(N2CCN(c3ccc([N+](=O)[O-])cc3)CC2)[n+](=O)c2ccc(Cl)cc2n1[O-],nt,nt,nt,nt,nt,134*,43*,
SMILES,EBV gp42 block,MEX-5 binding,MCL1 BIM primary,BCLXL inh,GLD-1 TGE inh,eLon inh,eLon confirm,others
COC(=O)CCC(=O)Nc1ccc(S(=O)(=O)Nc2nc(C)cc(C)n2)cc1,nt,-1,10,3,3,-4,nt,
CN(C(=O)C1CCCC1)C1CCS(=O)(=O)C1 (centres undefined),nt,0,-4,-7,1,-3,nt,
CC(C)(C)N(Cc1ccccc1)C(=O)COC(=O)C1CCN(c2ccc(C(F)(F)F)cn2)CC1,nt,nt,-21,-16,-3,0,nt,
COc1ccc(CNCCC(c2ccccc2)C2CCOC(C)(C)C2)cc1 (centres undefined),-11,1,0,3,49*,-2,nt,GLD-1 TGE cf=2
COc1ccc(CN2C(=O)CN=C2Nc2cc(C)ccc2C)cc1,-5,-4,4,9,33*,4,nt,GLD-1 TGE cf=-3
Cc1cc2cc(CNS(=O)(=O)c3ccccc3)ccc2n1C,4,-1,47*,36*,54*,31*,20*,GLD-1 TGE cf=11
COC/C=C/C1=CC2=CC(=O)C(C)(OC(=O)c3cnc4ccccc4n3)C(=O)C2=CN1C1CCCCC1 (centres undefined),nt,-6,28,22,14,nt,nt,
O=C(COc1ccc(F)cc1Cl)NC1CCCCCC1,nt,nt,4,-1,0,160*,-8,
CCc1ccc(OCC(=O)NC2CCCCC2)c(Br)c1,nt,0,-9,0,-3,36*,16*,
CC(=O)c1ccc(Nc2c3c(c(C#N)c4nc5ccccc5n24)CCC3)cc1,-29,-2,-34,-13,-19,nt,nt,
CCNc1nc(=S)nc(NCc2ccccc2)[nH]1,-3,-2,6,10,4,nt,nt,
Cc1ccc(S(=O)(=O)Nc2cc3c(C(=O)Nc4ccccc4)c(C)oc3c3ccccc23)cc1,45,0,22,21,128*,25*,40*,GLD-1 TGE cf=105*
CNc1c(N)n(Cc2ccccc2)c(=O)[nH]c1=O,50*,-32*,43*,37*,42*,33*,24*,GLD-1 TGE cf=30
O=c1c(-c2ccccc2)coc2c(CN3CCCC3)c(O)ccc12,-15,2,6,1,4,-1,nt,
CC[C@H]1CCCCc2ccccc2[C@@H](C(=O)C[C@@H](O)CC(C)=O)OC1=O,nt,nt,nt,nt,-1,-1,nt,
COc1ccccc1N1CCN(C(=O)COc2cc(C)cc(C)c2)CC1,-11,1,-2,3,4,8,nt,
CCCCn1c(/N=C/c2c[nH]c3ccccc23)nc2ccccc21,-11,-5,3,4,2,-8,nt,
O=C(NCCS(=O)(=O)N1CCN(c2ccc(F)cc2)CC1)C12CC3CC(CC(C3)C1)C2,nt,-1,2,4,9,-1,nt,

# Screens from PubChem BioAssay.
